Laboratory results as given in PubChem BioAssay (NCI).
About 79,000 compounds went through this panel and 15% of them were active in at least one assay; those are over-represented in the sample as a whole. Calls of active or inactive are those of the source. Rule as the data show it: active = growth inhibition above about 70%; inactive = the rest.

Key:
[1] = NCI Yeast Anticancer Drug Screen. Data for the rad52 strain (AID 147);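 also: 0% = growth of vehicle-treated control cultures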; settings: S. cerevisiae rad52 mutant growth inhibition, stronger effect = higher value
How it was run: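 Compounds are applied to a genetically defined yeast strain lacking normal DNA damage repair, and inhibition of growth is expressed relative to cultures given vehicle only.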

[2] = NCI Yeast Anticancer Drug Screen. Data for the wt1 strain (AID 149);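 also: 0% = growth of vehicle-treated wt1 cultures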; settings: S. cerevisiae wt1 strain (SPY 50644) growth inhibition, stronger effect = higher value
How it was run: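 Using yeast strain wt1, compound-induced growth inhibition was determined against vehicle-treated cultures.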

[3] = NCI Yeast Anticancer Drug Screen. Data for the rad50EPP+ strain (AID 151);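 also: 0% = growth of vehicle-treated control cultures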; settings: S. cerevisiae rad50 mutant strain, stronger effect = higher value
How it was run: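 Compounds were applied to the rad50EPP+ yeast strain, which bears a defined DNA repair alteration, and growth inhibition was determined relative to vehicle-treated cultures.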

[4] = NCI Yeast Anticancer Drug Screen. Data for the mgt1 strain (AID 153); settings: S. cerevisiae mgt1 mutant growth inhibition, stronger effect = higher value
How it was run: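 Strain: mgt1 yeast, one of a set carrying defined DNA damage repair or cell cycle control alterations. Compound-treated growth compared with vehicle.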

[5] = NCI Yeast Anticancer Drug Screen. Data for the rad50 strain (AID 155);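 also: 0% = growth of vehicle-only cultures of the same strain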; settings: S. cerevisiae rad50 strain growth inhibition, stronger effect = higher value
How it was run: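 Relative growth inhibition (compound vs vehicle) was measured in yeast with a defined repair-gene alteration.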

[6] = NCI Yeast Anticancer Drug Screen. Data for the mec2-1 strain (AID 157); settings: S. cerevisiae mec2-1 strain, stronger effect = higher value
How it was run: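 Strain: mec2-1 (DNA repair/cell cycle alteration). Compound exposure, then growth measured; inhibition expressed relative to vehicle.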

[7] = NCI Yeast Anticancer Drug Screen. Data for the rad14 strain (AID 159);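 also: 0% = growth of vehicle-treated control cultures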; settings: S. cerevisiae rad14 strain growth inhibition, stronger effect = higher value
How it was run: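 Screen for anticancer potential: a yeast strain altered in DNA damage repair is grown with compound, and reduced growth is quantified against vehicle controls.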

[8] = NCI Yeast Anticancer Drug Screen. Data for the sgs1 mgt1 strain (AID 161);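 also: 0% = growth of cultures given vehicle only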; settings: S. cerevisiae sgs1 mgt1 strain, stronger effect = higher value
How it was run: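 Mutant yeast exposed to compound; growth scored against vehicle-only wells.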

[9] = NCI Yeast Anticancer Drug Screen. Data for the CLN2oe strain (AID 163);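 also: 0% = growth of vehicle-only control cultures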; settings: S. cerevisiae CLN2oe strain, stronger effect = higher value
How it was run: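 Growth of a genetically modified yeast strain is measured after compound exposure and compared with cultures given vehicle alone.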

[10] = NCI Yeast Anticancer Drug Screen. Data for the cln2 rad14 strain (AID 165);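 also: 0% = growth equal to vehicle treated cultures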; settings: S. cerevisiae cln2 rad14 strain, stronger effect = higher value
How it was run: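 Compounds are applied to the cln2 rad14 yeast strain, and growth is then compared with that of vehicle-treated cultures to give inhibition.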

[11] = NCI Yeast Anticancer Drug Screen. Data for the bub3 strain (AID 167); settings: S. cerevisiae bub3 mutant strain, stronger effect = higher value
How it was run: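 Screening used yeast with an engineered genetic alteration affecting cell cycle control. Compound-exposed cultures were compared with vehicle cultures, and reduced growth was taken as inhibition.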

[12] = NCI Yeast Anticancer Drug Screen. Data for the wt2 strain (AID 169);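 also: 0% = growth of vehicle-treated yeast cultures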; settings: S. cerevisiae wt2 strain growth inhibition, stronger effect = higher value
How it was run: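 This strain belongs to a panel of yeast strains with defined genetic alterations in DNA damage repair or cell cycle control. Compounds are applied, and growth inhibition is measured against vehicle-treated cultures.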

[13] = NCI Yeast Anticancer Drug Screen. Data for the mlh1 strain (AID 171);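 also: 0% = growth of vehicle-treated control cultures of the same strain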; settings: S. cerevisiae mlh1 strain growth inhibition, stronger effect = higher value
How it was run: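 Growth of the mutant yeast strain after compound exposure, expressed as inhibition relative to vehicle-only controls.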

[14] = NCI Yeast Anticancer Drug Screen. Data for the mlh1 rad18 strain (AID 175); settings: S. cerevisiae mlh1 rad18 strain growth inhibition, stronger effect = higher value
How it was run: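 Read-out is yeast growth inhibition, calculated against vehicle-only controls. The compound was applied to a strain engineered with DNA damage repair alterations.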

[15] = NCI Yeast Anticancer Drug Screen. Data for the rad18 strain (AID 177); settings: S. cerevisiae rad18 mutant growth inhibition, stronger effect = higher value
How it was run: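 Growth of the mutant yeast strain after compound exposure, normalised to vehicle-only cultures.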

[16] = NCI Yeast Anticancer Drug Screen. Data for the sgs1 strain (AID 173);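 also: 0% = growth of vehicle-only control cultures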; settings: S. cerevisiae sgs1 mutant, stronger effect = higher value
How it was run: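 Growth of a yeast strain bearing a defined genetic alteration is measured after compound treatment. Inhibition is expressed relative to vehicle-only controls.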

[17] = at 5.0 µM (retest, dose inferred, filed as 0.5)
[18] = at 50.0 µM (retest, dose inferred, filed as 5.0)

Measured: growth inhibition

CCC#CCCCOC(=O)c1cc([N+](=O)[O-])cc([N+](=O)[O-])c1
active: [1]; at 33.0 µM 81% | [1]; at 100.0 µM 98% | [2]; at 100.0 µM 99% | [3]; at 33.0 µM 92% | [3]; at 100.0 µM 98% | [4]; at 33.0 µM 93% | [4]; at 100.0 µM 99% | [5]; at 33.0 µM 87% | [5]; [18] 97% | [5]; at 50.0 µM 99.2% | [5]; at 100.0 µM 98% | [6]; at 33.0 µM 83% | [6]; [18] 99% | [6]; at 50.0 µM 99.3% | [6]; at 100.0 µM 99% | [7]; at 33.0 µM 79% | [7]; at 100.0 µM 99% | [8]; [18] 99% | [8]; at 50.0 µM 99.6% | [9]; at 100.0 µM 99% | [10]; [18] 94% | [10]; at 50.0 µM 97.7% | [11]; [18] 97% | [11]; at 50.0 µM 99.5% | [11]; at 100.0 µM 98% | [12]; at 33.0 µM 98% | [12]; at 100.0 µM 99% | [13]; at 33.0 µM 91% | [13]; at 100.0 µM 99% | [14]; [18] 99% | [14]; at 50.0 µM 99.2% | [15]; at 33.0 µM 94% | [15]; at 100.0 µM 99%
inactive: [1]; at 1.2 µM -3% | [1]; at 3.7 µM -4% | [1]; at 11.0 µM 2% | [2]; at 1.2 µM -6% | [2]; at 3.7 µM -8% | [2]; at 11.0 µM -10% | [2]; at 33.0 µM 66% | [3]; at 1.2 µM 3% | [3]; at 3.7 µM 21% | [3]; at 11.0 µM 55% | [4]; at 1.2 µM -5% | [4]; at 3.7 µM -8% | [4]; at 11.0 µM -4% | [5]; at 1.2 µM -4% | [5]; at 3.7 µM -6% | [5]; [17] 6% | [5]; at 11.0 µM 0% | [6]; at 1.2 µM -6% | [6]; at 3.7 µM -2% | [6]; [17] 7% | [6]; at 11.0 µM 2% | [7]; at 1.2 µM -5% | [7]; at 3.7 µM -6% | [7]; at 11.0 µM 1% | [8]; [17] 10% | [9]; at 1.2 µM -5% | [9]; at 3.7 µM -11% | [9]; at 11.0 µM -19% | [9]; at 33.0 µM 44% | [10]; [17] -7% | [11]; at 1.2 µM -10% | [11]; at 3.7 µM -7% | [11]; [17] 4% | [11]; at 11.0 µM -6% | [11]; at 33.0 µM 52% | [12]; at 1.2 µM -7% | [12]; at 3.7 µM -10% | [12]; at 11.0 µM 4% | [13]; at 1.2 µM -2% | [13]; at 3.7 µM 0% | [13]; at 11.0 µM 8% | [14]; [17] 13% | [15]; at 1.2 µM -3% | [15]; at 3.7 µM 4% | [15]; at 11.0 µM 20%

CC1(Cl)CC(O)C2(CC1Br)C1(C)OC1C1OC1(Br)C2(C)C (stereo unspecified)
active: [1]; at 100.0 µM 98% | [2]; at 100.0 µM 98% | [3]; at 100.0 µM 73% | [4]; at 33.0 µM 74% | [4]; at 100.0 µM 98% | [5]; at 33.0 µM 73% | [5]; [18] 79% | [5]; at 100.0 µM 97% | [6]; at 100.0 µM 98% | [7]; at 100.0 µM 97% | [8]; [18] 86% | [9]; at 100.0 µM 98% | [11]; [18] 89% | [11]; at 50.0 µM 73.5% | [11]; at 100.0 µM 98% | [12]; at 100.0 µM 98% | [16]; at 33.0 µM 78% | [16]; at 100.0 µM 98% | [14]; [18] 80% | [15]; at 33.0 µM 76% | [15]; at 100.0 µM 98%
inactive: [1]; at 1.2 µM 14% | [1]; at 3.7 µM 19% | [1]; at 11.0 µM 31% | [1]; at 33.0 µM 66% | [2]; at 1.2 µM 1% | [2]; at 3.7 µM -20% | [2]; at 11.0 µM -2% | [2]; at 33.0 µM 60% | [3]; at 1.2 µM -9% | [3]; at 3.7 µM -12% | [3]; at 11.0 µM -21% | [3]; at 33.0 µM 2% | [4]; at 1.2 µM -18% | [4]; at 3.7 µM -14% | [4]; at 11.0 µM -1% | [5]; at 1.2 µM -8% | [5]; at 3.7 µM -12% | [5]; [17] 12% | [5]; at 11.0 µM 1% | [5]; at 50.0 µM 62.6% | [6]; at 1.2 µM -29% | [6]; at 3.7 µM -21% | [6]; [17] 0% | [6]; at 11.0 µM -23% | [6]; at 33.0 µM 39% | [6]; [18] 53% | [6]; at 50.0 µM 59.2% | [7]; at 1.2 µM -18% | [7]; at 3.7 µM -14% | [7]; at 11.0 µM -23% | [7]; at 33.0 µM 61% | [8]; [17] 2% | [8]; at 50.0 µM 67.8% | [9]; at 1.2 µM 2% | [9]; at 3.7 µM 3% | [9]; at 11.0 µM 5% | [9]; at 33.0 µM 31% | [10]; [17] 33% | [10]; [18] 58% | [10]; at 50.0 µM 42.5% | [11]; at 1.2 µM -15% | [11]; at 3.7 µM 1% | [11]; [17] 29% | [11]; at 11.0 µM 1% | [11]; at 33.0 µM 35% | [12]; at 1.2 µM -10% | [12]; at 3.7 µM -5% | [12]; at 11.0 µM -1% | [12]; at 33.0 µM 62% | [16]; at 1.2 µM -25% | [16]; at 3.7 µM -33% | [16]; at 11.0 µM -17% | [14]; [17] -13% | [14]; at 50.0 µM 62.6% | [15]; at 1.2 µM -15% | [15]; at 3.7 µM -7% | [15]; at 11.0 µM 25%
